# From PubChem BioAssay
# This is a sample that favours compounds with a hit; in the whole collection about 3.5% have one here.
# TEAD-YAP inh: TEAD-YAP interaction inhibition, primary screen, TEAD-YAP interaction inhibitor project, luminescence, HEK-TIYL cells | hit rate 1.4% among 640,000 | inhibition, % at 9.12 µM | AID 1259422, 2018 | TEAD-Gal4/YAP UAS-luciferase luminescence; in the data active = inhibition above about 32%;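 note: 0% = median of test compound wells and 100% = reference inhibitor wells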
# MITF inh: MITF inhibitors, primary screen, biochemical, AlphaScreen, human; Microphthalmia-associated transcription factor (Homo sapiens), O75030; AlphaScreen MITF homodimerization, bead proximity signal; inhibition, % at 2.6 µM; hit rate 0.91% among 650,000; in the data active = inhibition above about 50%;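 note: 0% = vehicle wells with protein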
# Target sequence (O75030 whole entry, looked up): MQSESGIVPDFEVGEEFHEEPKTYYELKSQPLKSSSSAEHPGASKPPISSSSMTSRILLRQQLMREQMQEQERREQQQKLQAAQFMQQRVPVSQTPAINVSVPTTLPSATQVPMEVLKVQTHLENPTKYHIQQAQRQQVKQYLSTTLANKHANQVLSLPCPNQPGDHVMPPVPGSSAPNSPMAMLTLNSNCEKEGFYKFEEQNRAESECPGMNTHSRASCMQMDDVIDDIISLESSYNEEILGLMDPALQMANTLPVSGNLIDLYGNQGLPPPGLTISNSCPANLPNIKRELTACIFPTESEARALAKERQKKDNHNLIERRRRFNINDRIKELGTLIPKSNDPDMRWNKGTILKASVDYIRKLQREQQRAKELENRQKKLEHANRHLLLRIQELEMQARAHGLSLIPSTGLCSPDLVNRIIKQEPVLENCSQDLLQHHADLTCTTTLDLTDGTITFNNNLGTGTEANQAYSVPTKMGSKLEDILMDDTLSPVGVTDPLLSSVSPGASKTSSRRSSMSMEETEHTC
# FBW7 activator: FBW7 E3 ligase activators, primary screen, biochemical, AlphaScreen, human. F-box/WD repeat-containing protein 7 (Homo sapiens), Q969H0. AlphaScreen FBW7–phospho-cyclin E peptide binding, activator screen. normalized activity (activation), % at 26.1 µM. hit rate 0.13% among 650,000. AID 1259310, 2017; in the data active = normalized activity above about 1.9%;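 note: purified mutant Fbw7 with reduced substrate affinity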
# GPR151 activ: activators of human GPR151, primary screen, cell-based, PathHunter beta-arrestin, luminescence; G-protein coupled receptor 151 (Homo sapiens), Q8TDV0; AID 1508602, 2020; hit rate 1% among 650,000; PathHunter beta-arrestin GPR151 cells; activation, % at 11.2 µM; in the data active = activation above about 4.9%;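 note: 0% = median of compound wells and 100% = cells with positive control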
# * = called active by the depositor.
SMILES,TEAD-YAP inh,MITF inh,FBW7 activator,GPR151 activ
CCOc1ccc(-c2cc(=O)c3cc(O)ccc3o2)cc1,47.0*,8.4,-0.2,-1.4
Cc1ccc(C2CC(C(F)(F)F)n3ncc(C(=O)NC(C)(C)CC(C)(C)C)c3N2)cc1 (centres undefined),-3.9,-17.5,0.0,-0.6
O=C(Nc1ccc2ccccc2c1)c1scc2c1CCCC2,24.7,-22.6,0.0,-2.5
Cc1ccc(S(=O)(=O)Nc2ccccc2C(=O)Nc2ccc(-c3nc4ccc(C)cc4s3)cc2)cc1,-2.8,5.0,1.1,-0.7
O=C(CN1CCN(S(=O)(=O)c2ccc(Cl)cc2)CC1)c1ccc(O)c(O)c1,-3.4,82.3*,0.0,-0.7
CC(=O)N1CCN(C(=O)c2ccc(N3CC4CC(C3)c3cccc(=O)n3C4)c(NC(=O)c3cc4ccccc4oc3=O)c2)CC1 (centres undefined),0.1,-3.1,0.1,-1.0
Cc1ccc(C)c(N2CCN(C(=O)C34CC5CC(C3)CC(n3nnc(C)n3)(C5)C4)CC2)c1,36.8*,24.0,0.6,-0.9
COC(=O)C1=C(C)Nc2ncnn2C1c1ccc(OC)c(Br)c1 (centres undefined),32.1*,2.4,0.2,0.7
Cn1c(=O)c2c(nc(NCCO)n2Cc2cccc(Br)c2)n(C)c1=O,22.0,12.2,0.0,-0.1
Cn1ncc(-c2ccnc(Nc3ccc(N4CCOCC4)cc3)c2)c1Nc1ccccc1,19.9,-3.6,-0.7,2.0
COc1cccc(S(=O)(=O)N2CCC(c3nc(-c4ccccc4)no3)CC2)c1,1.6,1.5,0.1,0.4
CC1Cc2ccccc2N1CC(=O)Nc1sc2c(c1C#N)CCC2 (centres undefined),38.3*,-2.3,-0.1,1.0
Cc1cc(NCCc2ccc(O)cc2)nc(Nc2ccc(-n3ccnc3)cc2)n1,41.8*,5.0,-0.1,3.3
O=C(O)CCCCCN1C(=O)CSC1=S,32.5*,-13.2,0.0,-1.0
COc1cccc(C=O)c1OC(=O)c1cccc(Cl)c1,-18.2,13.1,11.9*,-0.9
CCN1/C(=C/c2cccc[n+]2C)C=Cc2cc(C)ccc21,81.4*,6.8,-0.1,0.8
O=C1CC(n2nnn(-c3ccc(O)cc3)c2=S)C2COC1O2 (centres undefined),6.4,2.2,-0.1,0.6
CCN1C/C(=C\c2cccn2C)C(=O)/C(=C/c2cccn2C)C1,0.7,11.3,-0.1,0.5
CCOC(=O)N1CCc2c(sc(NC(=O)CCc3ccccc3)c2C#N)C1,54.3*,-4.5,-0.1,0.4
NCCC(=O)NC(C(=O)Nc1nc2ccc(-c3cn[nH]c3)cc2s1)c1ccc(Cl)cc1 (centres undefined),-32.5,-11.9,-0.3,0.7
O=C(NCc1ccco1)C1CC12CCN(C(=O)c1cc(-c3ccccc3)no1)CC2 (centres undefined),-12.1,12.8,0.0,2.0
Cc1cccc2cc(C#N)c(SCC(=O)N3CC(=O)Nc4ccccc43)nc12,52.9*,4.8,-0.1,4.7
Fc1cnc(Nc2ccc(CN3CCCCC3)cc2)nc1-c1cc(N2CCOCC2)cc(C(F)(F)F)c1,41.8*,15.1,0.1,2.3
COCCNC(=O)c1ccc(-c2ccc3c(c2)OCO3)nc1NCc1cccnc1,6.5,-2.7,0.2,0.0
CC(C)Cc1ccc(-c2csc(Nc3ccc(I)cc3)n2)cc1,5.6,-7.5,0.0,-0.4
SMILES,TEAD-YAP inh,MITF inh,FBW7 activator,GPR151 activ
Clc1ccc(-n2nnc3c(N4CCNCC4)ncnc32)cc1,-10.9,-1.4,0.1,-1.1
CCOC(=O)c1c(NC(=O)CCCCCN2C(=O)c3ccccc3C2=O)sc2c1CCC2,1.1,1.0,0.4,-0.4
Cc1ccccc1N1CCN(Cc2cccnc2)CC1,15.2,28.2,0.0,2.8
NN1C(=O)/C(=C/c2ccc(O)c(Br)c2)SC1=S,32.7*,20.3,-0.5,-8.4
O=S(=O)(NC1c2cccc3cccc(c23)C1N1CCN(C(=S)Nc2ccccc2)CC1)c1ccc(Cl)cc1 (centres undefined),-7.6,4.1,2.4*,0.1
COC(=O)C1CCN(c2ccc([N+](=O)[O-])cc2[N+](=O)[O-])CC1,-3.0,12.4,0.7,1.8
COC(=O)Nc1ccc(S(=O)(=O)N2CCC(C(=O)Nc3ccccc3C)CC2)cc1,3.0,2.7,0.3,0.1
CCCNc1nc(N2CCCC(C(=O)N(CC)CC)C2)nc2c1ncn2-c1ccsc1 (centres undefined),36.6*,-1.4,-0.4,-0.5
Cn1cccc1/C=C1\CS/C(=C\c2cccn2C)C1=O,-10.8,67.9*,-0.5,0.9
O=C1Nc2ccccc2/C1=N\N=C\c1ccc(O)c(O)c1O,0.4,58.2*,-0.4,0.4
C=CCN1C(=O)CS/C1=N/S(=O)(=O)c1ccc(F)cc1,-1.0,3.4,-0.2,0.5
COc1ccccc1C(=O)N1CCN(S(=O)(=O)c2ccc(F)cc2)CC1,5.8,-4.0,0.1,0.5
CCOC(=O)c1c(NC(=O)C2C3C=CC(C3)C2(C)C(=O)O)sc2c1CCCC2 (centres undefined),39.8*,60.0*,-1.4,1.9
Cn1c(Nc2nc(NCCCN3CCCC3=O)c3ncn(-c4ccccc4)c3n2)nc2ccccc21,39.4*,6.3,0.0,-0.4
COc1ccc2nc(Nc3nc(-c4ccccn4)cs3)sc2c1,49.1*,51.4*,-1.8,1.3
CCCCCOc1ccc(/C=c2\sc3nc(=O)c(Cc4ccccc4)nn3c2=O)cc1OC,5.9,16.2,0.0,0.4
COc1ccc(/C=C/C(=O)Nc2ccccn2)cc1,46.8*,6.5,0.1,-10.1
COc1ccc(NC(=O)c2ccc(S(=O)(=O)N(C)C3CCCC3)cc2)cc1,9.0,-6.4,0.0,0.8
Cc1ccc2nc(/C(C#N)=C\c3ccc(OCC(=O)O)cc3)[nH]c2c1,-0.8,-15.1,0.1,0.1
CN(Cc1ccccc1)C(=O)C(Cc1ccccc1)NS(=O)(=O)c1cccs1 (centres undefined),36.2*,4.0,0.0,0.6
Cc1ccc(CN2CCNC(=O)C2CC(=O)N2CCCN(c3ncccn3)CC2)o1 (centres undefined),-1.4,-17.0,-0.1,0.5
Cc1ccc(S(=O)(=O)N2CCCCC2CCNC(=O)C(=O)NCc2ccccc2)cc1 (centres undefined),45.7*,3.3,0.3,1.1
Cc1ccc(S(=O)(=O)N2c3ccc(C)cc3-c3ccccc3S2(=O)=O)cc1,50.4*,-2.5,-0.1,3.1
COc1cc(-c2cnc3c(NCc4ccncc4)nccn23)cc(OC)c1OC,-7.8,-1.4,-0.5,0.2
COc1cc(Nc2ncc(C)c(NCc3cccc(C(F)(F)F)c3)n2)cc(OC)c1OC,53.5*,-5.4,-0.1,1.5
Cc1n[nH]c(C)c1CCc1nc2c3ccccc3nc(NCc3ccco3)n2n1,-10.2,-7.7,-0.1,1.4
Cc1nc(-c2ccc(C(=O)Nc3ccc(O)cc3)cc2)cs1,90.5*,-3.9,0.0,-1.3
COc1ccc(/C=C2\Nc3ccccc3C2=O)cc1OC,5.0,22.9,0.1,-1.2
O=C(NC1CC1)c1ccc(-c2nc(NCCc3ccc(O)cc3)c3ncn(-c4ccsc4)c3n2)cc1,58.5*,5.9,0.0,1.2
